Records with an inconclusive call do not appear. A call without a number means that no potency is given here. Activity calls are given as the source filed them. Calls follow the shape of the dose curve; as a rule, active = well fitted cell-killing curve with a large enough effect; inconclusive = small, poorly fitted or top-dose-only effect, or effect the other way; inactive = no such curve, though single readings can be large or run the other way. Starred links: 1 amine or outer side, 2 acyl side, 3 side chain; linkers in the order of their positions; H or OH if unused. Positions of bridges follow the written chain, without caps; N, C: chain ends. Non-standard residues stand in square brackets, D forms with d. Residues, ends and D or L forms follow the SMILES beside them. Chains are numbered I, II in the order given. Actinocin(9to1) = Cc1c2oc3c(C)ccc(C(=O)[*:1])c3nc-2c(C(=O)[*:2])c(N)c1=O; NMeV = CN[CH](C(=O)O)C(C)C; Sar = CNCC(=O)O
How the values were obtained:
[1] = Quantitative High-Throughput drug screen in 47 multiple myeloma cell lines against the NCATS MIPE library collection: FR4_PLB cell viability assay (AID 1918924; also: nearly all actives have a fitted effect of over 35% in size)
Outline: (§1)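 Myeloma cell lines, 500 cells per well, exposed to MIPE 4.0 library compounds for 48 h at 37C, 5% CO2. Viability from ATP by CellTiter-Glo luminescence; normalised to DMSO (100%) and media-only (0%) wells.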

[2] = Quantitative High-Throughput drug screen in 47 multiple myeloma cell lines against the NCATS MIPE library collection: Delta47_JCRB cell viability assay (AID 1918925; also: nearly all actives have a fitted effect of over 45% in size)
Outline: (§2)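 Primary qHTS used for cherry-picking: cells at 500/well, library compounds for 48 h (37C, 5% CO2), luminescent ATP assay.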

[3] = Quantitative High-Throughput drug screen in 47 multiple myeloma cell lines against the NCATS MIPE library collection: AMO1_DSMZ cell viability assay (AID 1918927; also: nearly all actives have a fitted effect of over 30% in size)
Outline: as §2

[4] = Quantitative High-Throughput drug screen in 47 multiple myeloma cell lines against the NCATS MIPE library collection: ARD_JJKsccE7 cell viability assay (AID 1918929)
Outline: as §2

[5] = Quantitative High-Throughput drug screen in 47 multiple myeloma cell lines against the NCATS MIPE library collection: Karpas620_DSMZ cell viability assay (AID 1918959); also: nearly all actives have a fitted effect of over 30% in size
Outline: as §1

[6] = Quantitative High-Throughput drug screen in 47 multiple myeloma cell lines against the NCATS MIPE library collection: KMM1_JCRB cell viability assay (AID 1918960); also: nearly all actives have a fitted effect of over 30% in size
Outline: (§3)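 Here, 48 h treatment with MIPE 4.0 agents at 37 °C preceded an ATP luminescence read. Plating density was 500 cells per well.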

[7] = Quantitative High-Throughput drug screen in 47 multiple myeloma cell lines against the NCATS MIPE library collection: ARP1_JJKsccF8 cell viability assay (AID 1918928; also: nearly all actives have a fitted effect of over 40% in size)
Outline: as §3

[8] = Quantitative High-Throughput drug screen in 47 multiple myeloma cell lines against the NCATS MIPE library collection: EJM_DSMZ cell viability assay (AID 1918926; also: nearly all actives have a fitted effect of over 30% in size)
Outline: as §2
Potency is read from the fitted curve at half-maximal effect.

SMILES | Potency [1] | Potency [2] | Potency [3] | Potency [4] | Potency [5] | Potency [6] | Potency [7] | Potency [8]
CO[C@@H]1[C@@H](O)[C@H](O)[C@@H](n2c3c(Cl)cccc3c3c4c(c5c6cccc(Cl)c6[nH]c5c32)C(=O)NC4=O)O[C@@H]1CO | 3.32 µM (active) | 0.59 µM (active) | 0.166 µM (active) | 5.26 µM (active) | 1.48 µM (active) | 0.264 µM (active) |  | 
C#Cc1cccc(Nc2ncnc3cc(OCCOC)c(OCCO)cc23)c1 | 7.43 µM (active) | 1.05 µM (active) |  | 0.418 µM (active) |  | 4.69 µM (active) | 23.5 µM (active) | 
Cc1ccc(O)c(C(CCN(C(C)C)C(C)C)c2ccccc2)c1 (stereo not given) | inactive |  | inactive | inactive | inactive | inactive | inactive | 0.0017 µM (active)
CN(C)CC[C@H](c1ccc(Cl)cc1)c1ccccn1 | inactive | inactive |  |  | inactive | inactive |  | 
COc1cc2ncnc(Nc3cccc(Br)c3)c2cc1OC | 1.32 µM (active) | 1.48 µM (active) |  | 16.6 µM (active) |  | 14.8 µM (active) |  | 
NC(=O)c1ncn([C@@H]2O[C@H](CO)[C@@H](O)[C@@H]2O)c1N | inactive |  | inactive | inactive | inactive | inactive | inactive | inactive
Cc1cc(O)c2c(c1)C(=O)c1cccc(O)c1C2=O | inactive | inactive |  | inactive | inactive |  |  | 
CCCCCCCCCCCCc1ccc(S(=O)(=O)Nc2nncs2)cc1 | inactive | 0.935 µM (active) |  |  |  | inactive | inactive | 
COc1cc(N2CCC(C(N)=O)CC2)ccc1Nc1nc(N)c(Cl)c(Nc2ccccc2S(=O)(=O)C(C)C)n1 | 14.8 µM (active) | 0.0833 µM (active) | 5.26 µM (active) | 0.059 µM (active) |  |  |  | 
OC[C@@H](O)[C@@H](O)[C@H](O)[C@@H](O)CO | inactive |  | 5.9 µM (active) |  | inactive | inactive | inactive | inactive
O=C(NC1CC1)c1cccc(-c2ccc3c(NC(=O)C4CC4)n[nH]c3c2)c1 | 2.09 µM (active) | 7.43 µM (active) |  |  | inactive |  | 14.8 µM (active) | 
CN1CCCN(C(=O)c2cccc(-c3ccc(C=C4C(=O)Nc5ccc(Cl)cc54)o3)c2)CC1 | 26.4 µM (active) | 20.9 µM (active) | 7.43 µM (active) | 8.33 µM (active) |  | 18.7 µM (active) |  | 
CC(=CC(=O)Nc1ccccc1C(=O)O)c1ccc2ccccc2c1 | inactive | 14.8 µM (active) |  | 14.8 µM (active) |  |  |  | 
O=S(=O)(O)CCSSCCS(=O)(=O)O | inactive | inactive |  | inactive | inactive | inactive | inactive | 
COc1cc2c(cc1O)CCC1C2CC[C@@]2(C)C1CC[C@@H]2O (stereo not given in full) | 0.743 µM (active) | 2.64 µM (active) |  | inactive |  |  |  | 
Cc1cnn(C)c1C(=O)Nc1cc(Nc2ccc3c(C=Cc4ccccn4)n[nH]c3c2)ccc1F | 20.9 µM (active) | 8.33 µM (active) | 9.35 µM (active) | 4.18 µM (active) | 20.9 µM (active) | 1.66 µM (active) |  | 
COC1=C2C[C@@H](C)C[C@H](OC)[C@@H](O)[C@@H](C)C=C(C)[C@H](OC(N)=O)[C@@H](OC)C=CC=C(C)C(=O)NC(=CC1=O)C2=O | 0.332 µM (active) | 0.132 µM (active) |  |  |  |  | 0.118 µM (active) | 
N#Cc1ccc(COC[C@H]2O[C@@H](n3c(NCc4ccc(Cl)c(Cl)c4)nc4c(N)ncnc43)[C@@H](O)[C@@H]2O)cc1 | 13.2 µM (active) | 16.6 µM (active) |  | 5.26 µM (active) | 0.418 µM (active) |  | 6.62 µM (active) | 
C[C@H]1O[C@H](O[C@H]2[C@H](O)[C@@H](O)[C@@H](O[C@H]3[C@H](O)[C@@H](O)C(O)O[C@H]3CO)O[C@H]2CO)[C@H](O)[C@@H](O)[C@H]1N[C@H]1C=C(CO)[C@@H](O)[C@H](O)[C@@H]1O (stereo not given in full) | inactive |  |  |  |  |  |  | inactive
CCn1c(=O)c2c(nc(C=Cc3ccc(OC)c(OC)c3)n2C)n(CC)c1=O | inactive | inactive |  |  | inactive |  |  | 
O=C1NC(O)CCN1[C@@H]1O[C@H](CO)[C@H](O)[C@H]1O (stereo not given in full) | inactive | inactive |  | inactive | inactive |  |  | 

SMILES | Potency [1] | Potency [2] | Potency [3] | Potency [4] | Potency [5] | Potency [6] | Potency [7] | Potency [8]
CCCNS(=O)(=O)Nc1ncnc(OCCOc2ncc(Br)cn2)c1-c1ccc(Br)cc1 | inactive | 2.64 µM (active) |  | inactive |  | inactive | inactive | 
COc1cc(OC)c(NC(=O)Nc2cc(C)on2)cc1Cl | inactive | inactive | inactive |  | inactive | inactive |  | 
C[C@H](CCC(=O)O)[C@H]1CCC2C3C[C@H](O)[C@@H]4C[C@H](O)CC[C@]4(C)C3CC[C@@]21C (stereo not given in full) | inactive |  | inactive |  | inactive | inactive | inactive | inactive
CCCCCN=C(N)NN=Cc1c[nH]c2ccc(OC)cc12 | 2.35 µM (active) | 13.2 µM (active) |  | 2.96 µM (active) |  | 3.32 µM (active) |  | 
C[C@@H]1C(=O)O[C@H]2CC34[C@H]5C[C@@H](C(C)(C)C)C36[C@H](OC(=O)[C@@H]6O)O[C@@]4(C(=O)O5)[C@]21O (stereo not given in full) | inactive |  | inactive | inactive |  | inactive | inactive | inactive
N#Cc1c(NC(=O)c2cccc3ccccc23)sc2c1CCCC2 | 0.209 µM (active) | 0.418 µM (active) |  | 0.296 µM (active) |  | 0.296 µM (active) | 0.418 µM (active) | 
C=CC(=O)N1CCc2ccc(-n3c(=O)ccc4cnc5ccc(-c6cnn(C)c6)cc5c43)cc21 | 1.66 µM (active) | 0.935 µM (active) | 2.96 µM (active) | 0.833 µM (active) | 3.72 µM (active) |  |  | 
COC1=C(OC)C(=O)C(CC=C(C)CCC=C(C)CCC=C(C)CCC=C(C)CCC=C(C)CCC=C(C)CCC=C(C)CCC=C(C)CCC=C(C)CCC=C(C)C)=C(C)C1=O | inactive |  | inactive | inactive | inactive | inactive | inactive | inactive
Cc1c2oc3c(C)ccc(C(=O)NC4C(=O)NC(C(C)C)C(=O)N5CCCC5C(=O)N(C)CC(=O)N(C)C(C(C)C)C(=O)OC4C)c3nc-2c(C(=O)NC2C(=O)NC(C(C)C)C(=O)N3CCCC3C(=O)N(C)CC(=O)N(C)C(C(C)C)C(=O)OC2C)c(N)c1=O (stereo not given) (I: TVP[Sar][NMeV] / II: TVP[Sar][NMeV]; ester I:1-I:C, II:1-II:C; linker I:N-II:N via Actinocin(9to1); configuration not given here) | inactive | inactive |  | inactive | inactive | inactive |  | 
CN[C@H](CC(C)C)C(=O)N[C@H]1C(=O)N[C@@H](CC(N)=O)C(=O)N[C@@H]2C(=O)N[C@H]3C(=O)N[C@H](C(=O)N[C@H](C(=O)O)c4cc(O)cc(O)c4-c4cc3ccc4O)[C@H](O)c3ccc(c(Cl)c3)Oc3cc2cc(c3O[C@@H]2O[C@H](CO)[C@@H](O)[C@H](O)[C@@H]2O[C@H]2C[C@](C)(N)[C@H](O)[C@H](C)O2)Oc2ccc(cc2Cl)[C@H]1O | inactive |  | inactive | 0.0023 µM (active) | inactive | inactive | inactive | inactive
O=C(Nc1nnc(-c2ccco2)o1)c1cc(-c2ccccc2)nc2ccccc12 | 23.5 µM (active) | 18.7 µM (active) | 9.35 µM (active) | 18.7 µM (active) |  | 14.8 µM (active) |  | 
N#CC(=C(N)Sc1ccc(N)cc1)c1ccccc1C(F)(F)F | inactive | 5.9 µM (active) |  |  |  |  | 14.8 µM (active) | 
CN(N=O)C(=O)N[C@H]1C(O)OC(CO)[C@@H](O)[C@H]1O (stereo not given in full) | inactive | inactive | inactive | inactive |  | inactive |  | 
CCc1c(O)cc(O)c(C(=O)c2ccc(OCCN3CCOCC3)c(OC)c2)c1CC(=O)N(CCOC)CCOC | 1.18 µM (active) | 1.66 µM (active) | inactive |  |  | 0.935 µM (active) |  | 
C[C@H]1COc2c(N3CCN(C)CC3)c(F)cc3c(=O)c(C(=O)O)cn1c23 | inactive |  | inactive |  | inactive | inactive | inactive | 
COc1ccc2cc([S+]([O-])Cc3ncc(C)c(OC)c3C)nc2c1 | inactive |  |  | inactive |  |  | inactive | inactive
COc1ccnc2[nH]cc(C(=O)C(=O)N3CCN(C(=O)c4ccccc4)C[C@@H]3C)c12 | inactive |  |  |  | inactive | inactive | 16.6 µM (active) | inactive
O=C1c2c(O)cccc2[C@@H]([C@@H]2O[C@H](CO)[C@@H](O)[C@H](O)[C@H]2O)c2cc(CO)cc(O)c21 | inactive |  |  | inactive | inactive | inactive | inactive | inactive
COC(=O)[C@@H]1CC2=CC(=O)CC[C@]2(C)[C@@]23O[C@@H]2C[C@@]2(C)[C@H](CC[C@@]24CCC(=O)O4)[C@@H]13 | inactive |  | inactive | inactive | inactive |  |  | inactive
C[C@](Cc1c[nH]c2ccccc12)(NC(=O)OC1C2CC3CC(C2)CC1C3)C(=O)NC[C@H](NC(=O)CCC(=O)O)c1ccccc1 (stereo not given in full) | inactive |  |  |  |  |  | inactive | inactive
